According to PubChem BioAssay (NCATS):
Active and inactive are the calls of the source. Calls come from the whole dose curve; as a rule, active = well fitted inhibition curve with a large enough effect; inconclusive = small, poorly fitted or top-dose-only effect; inactive = flat fitted curve, though single readings scatter.

tested on: Nanoluciferase (engineered Oplophorus gracilirostris luciferase); assay: Primary Nanoluciferase (NLuc) qHTS assay for identification of artifact compounds. (AID 1845222); conditions: NLuc-conditioned medium, Nano-Glo luminescence, 5 min; series mostly up to 54.1 µM; activity, negative = inhibition: at the top concentration
From the text: PI: Alexander Tropsha Ph.D.
UNC Eshelman School of Pharmacy
University of North Carolina, Chapel Hill, North Carolina
Hits from high-throughput screening (HTS) of chemical libraries are often false positives due to their interference with the assay detection technology. In response to this problem, we generated the largest publicly available library of chemical liabilities and developed a free webtool to predict HTS artifacts, both of which are described herein. More specifically, we generated, curated, and integrated HTS datasets for thiol reactivity, redox activity, and luciferase (firefly and nano) activity. Using these curated datasets, we developed and validated several Quantitative Structure-Interference Relationship (QSIR) models to predict nuisance behavior. […] These models were employed for virtual profiling of the National Center for Advancing Translational Science's (NCATS) in-house library, and 256 compounds for each assay were selected for the experimental validation of nuisance behavior. The BA for these external predictions ranged from 58 to 78% for compounds within the applicability domains of the models. […] The models developed in this study, along with aggregation models previously developed by our group (SCAM Detective) were implemented in "Liability Predictor," an online tool which may be used as part of chemical library design or for triaging HTS hits. Both the models and the curated datasets are publicly available at https://liability.mml.unc.edu/.
SEQUENCE No. (e.g., 1, 2, 3, etc.); […] (e.g., Cells, Incubation, Reagent, etc.); VALUE; DESCRIPTION.
1; Reagent; 2 uL; Nanoluciferase media.
2; Compounds and control; 16 nL; Kalypsis pin tool (Wako USA) equipped with a 1536-well pin head.
4; Reagent; 2 uL; Luciferase enzyme.
6; Detection; Luminescence, ViewLux microplate reader.
NOTES (numbers refer to Sequence numbers above)
1. Medium was collected from the culture flasks of NLuc-expressing S16 cells (80% confluent) prior to cell plating, filtered through a 0.22um filter, and frozen at -20C prior to use. Media was diluted (1:55) and 2 uL was dispensed into all wells of a 1536-well assay plate (solid-bottom white plate; Greiner Bio One, Monroe, NC).
2. A Wako Pin-tool (Wako Automation, Richmond, VA) was used to transfer 16 nL of compounds (consisting of 7-plates in qHTS format, final concentration range 18.3 nM to 114 uM) or control Cilnidipine (final concentration range 623 nM to 80 uM).
3. 15 min. incubation at room temperature protected from light.
4. 2 uL of NLuc substrate (1:100 in Nano-Glo luciferase buffer; Nano-Glo luminescence assay, Promega, Madison, WI) was dispensed for a final assay volume of 4 uL.
5. Plates were centrifuged (121xg, 15 seconds) and incubated for 5 minutes.
6. Samples were read for luminescence on a ViewLux CCD imager (PerkinElmer). Data were normalized to no-enzyme (0% activity) and no-inhibitor (DMSO; 100%) controls and the resulting percent inhibition data were fitted to a 4-parameter Hill equation using NCATS in-house software.
Potency is the fitted concentration of half-maximal effect.

| Compound | activity, negative = inhibition | Potency |
| --- | --- | --- |
| COc1ccc(/C=C/C(N)=O)cc1OC | 2.41% (inactive) | – |
| O=C(CCc1ccccc1)c1c(O)c([C@@H]2O[C@H](CO)[C@@H](O)[C@H](O)[C@H]2O)c(O)c([C@@H]2O[C@H](CO)[C@@H](O)[C@H](O)[C@H]2O)c1O | 3.35% [at 25.7 µM] (inactive) | – |
| C=C[C@H]1[C@H](O[C@@H]2O[C@H](CO)[C@@H](O)[C@H](OC(=O)/C=C/c3ccc(O)c(OC)c3)[C@H]2O)OC=C2C(=O)OCC[C@]21O | -5.08% [at 25.7 µM] (inactive) | – |
| CC(=O)OC(C)C(C)(O)C(=O)O[C@@H]1CC[C@]2(C)CC(=O)C(=C(C)C)C[C@H]2[C@]1(C)OC(C)=O (stereo not given in full) | 0.821% [at 25.7 µM] (inactive) | – |
| COc1cc(-c2ccc(O)cc2)c(OC)c(O)c1C1=CC(=O)OC1CC(=O)O (stereo not given) | -6.42% (inactive) | – |
| C=C(C(=O)O)[C@@H]1CC[C@@]2(C)CC[C@@H](O)C(=C)C2C1 (stereo not given in full) | -1.68% (inactive) | – |
| C/C=C(/C)C(=O)O[C@@H]1C[C@@H](OC(=O)/C(C)=C\C)[C@@]2(C)C3C(=O)C=C(C)C2C3C1(C)C | -3.26% [at 25.7 µM] (inactive) | – |
| CC1(C)CC[C@]2(C(=O)O)CC[C@]3(C)C(=CCC4[C@@]5(C)CC[C@H](O[C@@H]6O[C@H](C(=O)O)[C@@H](O)[C@H](O)[C@H]6O)C(C)(C)C5CC[C@]43C)C2C1 (stereo not given in full) | 2.41% [at 25.7 µM] (inactive) | – |
| C=C[C@H]1[C@H](O[C@@H]2O[C@H](CO)[C@@H](O)[C@H](O)[C@H]2O)OC=C(C(=O)OC)[C@H]1CCO | 2.37% (inactive) | – |
| COc1cc(C)c(C(=O)OC2C(C)OC(OC3CCC(C)C4C3C=C(C)C3/C(C)=C\CC/C(C)=C/C5(C)C=C(C(=O)O)C(C)CC56OC(=O)/C(=C(\O)C34C)C6=O)C(O)C2O)c(OC)c1 (stereo not given) | 4.78% [at 11.6 µM] (inactive) | – |
| O=C(O)c1cc(O[C@@H]2O[C@H](CO)[C@@H](O)[C@H](O)[C@H]2O)ccc1O | 1.32% (inactive) | – |
| CC(=O)OC1CC(C(C)(C)O)OC2CCC3(C)OC4=C(C(=O)C=C5C(C)C(OC(C)=O)C6(C)C(C)OC546)C(O)C3C12C (stereo not given) | 1.38% [at 25.7 µM] (inactive) | – |
| C=C1CCC2[C@@](C)(C(=O)O)CCC[C@@]2(C)[C@@H]1CCc1ccoc1 (stereo not given in full) | -3.6% (inactive) | – |
| C=C1C[C@H](O)[C@@H](O)[C@@]2(C)C1[C@@H](O)[C@H]1OC(=O)C3[C@@H](C)[C@@H](O)[C@H](O)C2[C@]31C (stereo not given in full) | 4.99% (inactive) | – |
| CCOc1ccc(-c2cc(NC(=O)c3c(F)cccc3F)c(C(=O)O)s2)cc1 | – | 12 µM (active) |
| COc1c(C)c(OCC(O)C(C)(C)O)cc2c1CNC2=O (stereo not given) | -2.5% (inactive) | – |
| COc1cc(C2OCC3(O)C(c4ccc(O[C@@H]5O[C@H](CO)[C@@H](O)[C@H](O)[C@H]5O)c(OC)c4)OCC23O)ccc1O (stereo not given in full) | 2.36% [at 25.7 µM] (inactive) | – |
| O=C(Nc1ccccc1)Nc1ccc(-c2ccc(C(=O)C3CCCC3C(=O)O)cc2)cc1 (stereo not given) | 0% (inactive) | – |
| C/C=C/C=C/C=C/C(=O)O[C@@H]1C=C(CO)[C@](O)(CO)[C@@]2(C)CCCC(C)(C)[C@H]12 | -17.7% (inactive) | – |
| O=C(c1c2ccccc2cc2ccccc12)N1CCC(N2CCC[C@@H](C(=O)N3CCOCC3)C2)CC1 | -1.15% (inactive) | – |

| Compound | activity, negative = inhibition | Potency |
| --- | --- | --- |
| Cc1c(NC(=O)N2CCOCC2)ccc2c1c1ccccc1n2C(C)C | 0.698% (inactive) | – |
| C=C1CC[C@@]2(OC1)O[C@H]1CC3C4CC=C5C[C@@H](O[C@@H]6O[C@@H](C)[C@H](O)[C@@H](O)[C@H]6O)C[C@@H](O[C@@H]6O[C@H](C)[C@H](O)[C@H](O)[C@H]6O[C@@H]6O[C@@H](C)[C@H](O)[C@@H](O)[C@H]6O)[C@]5(C)C4CC[C@]3(C)[C@H]1[C@@H]2C (stereo not given in full) | -0.58% [at 11.6 µM] (inactive) | – |
| C[C@@H]1O[C@@H](O[C@H]2[C@H](O)[C@@H](O[C@@H]3O[C@H](CO)[C@H](O)[C@H](O)[C@H]3O)[C@H](O[C@H]3CC[C@@]4(C)C(CC[C@]5(C)C4CC=C4[C@@H]6CC(C)(C)CC[C@]6(C(=O)O[C@@H]6O[C@H](CO)[C@@H](O)[C@H](O)[C@H]6O)CC[C@]45C)C3(C)C)O[C@@H]2C(=O)O)[C@H](O)[C@H](O)[C@H]1O (stereo not given in full) | 2.46% [at 11.6 µM] (inactive) | – |
| C/C=C1\[C@H](O[C@@H]2O[C@H](CO)[C@@H](O)[C@H](O)[C@H]2O)OC=C(C(=O)O)[C@H]1CC(=O)OCCc1ccc(O)cc1 | 4.08% [at 25.7 µM] (inactive) | – |
| Cc1ccccc1-n1nc(-c2c(-c3ccc(F)cc3)nn3c2NC[C@@H](CO)C3)ccc1=O | -12.9% (inactive) | – |
| OC[C@H]1O[C@@H](OCCc2ccccc2)[C@H](O)[C@@H](O)[C@@H]1O | 3.72% (inactive) | – |
| CCC/C=C1\OC(=O)C2=C1CCC(O)C2O (stereo not given) | -0.893% (inactive) | – |
| CC1(C)CCC[C@]2(C)C1CC=C(CO)[C@H]2CC/C(=C/CO)CO (stereo not given in full) | -0.193% (inactive) | – |
| OCC(O)C(c1c[nH]c2ccccc12)c1c[nH]c2ccccc12 (stereo not given) | -0.866% (inactive) | – |
| CC[C@H](C)[C@H](NC(=O)[C@H](Cc1ccc(O)cc1)NC(=O)[C@@H](N)C(C)C)C(=O)N[C@@H](Cc1cnc[nH]1)C(=O)N1CCC[C@H]1C(=O)N[C@@H](Cc1ccccc1)C(=O)O | 2.76% [at 6.45 µM] (inactive) | – |
| Cn1cc(Nc2cnccc2C(=O)O)c2cccnc21 | 1.93% (inactive) | – |
| Cc1oc(S(=O)(=O)N2CCCCC2)cc1NC(=O)Nc1ccccc1 | 0.187% (inactive) | – |
| CC/C=C\C(O)C(O)C1=C(C)C(=O)C2(O1)C(=O)NC(OC)(C(=O)c1ccccc1)C2O (stereo not given) | -10.2% [at 25.7 µM] (inactive) | – |
| COc1cc(O)cc2c1C(=O)OC(C)CCCCCCC2 (stereo not given) | -0.534% (inactive) | – |
| CC[C@@H]1C(=O)O[C@]23C=C[C@@H]4C(C(=O)OC)=CO[C@H](O[C@@H]12)[C@@H]43 | -16.9% (inactive) | – |
| C=C1CCC(OC(C)=O)C2(C)CC3OC(=O)C(C)=C3CC12 (stereo not given) | 2.59% (inactive) | – |
| C=C(CCO[C@@H]1O[C@H](CO)[C@@H](O)[C@H](O)[C@H]1O)C(=O)O | 0% (inactive) | – |
| COC(=O)C1=COC(OC2OC(CO)C(O)C(O)C2O)C2C(C)CC(=O)C12O (stereo not given) | 0% [at 25.7 µM] (inactive) | – |
| CC(=O)/C=C/[C@H]1[C@](C)(O)[C@@H](O)[C@H](O)C2C(C)(C)CCC[C@@]21C (stereo not given in full) | -1.9% (inactive) | – |
| Cn1cc(-c2c[nH]c3ncnc(N4CCOCC4)c23)cn1 | 0.428% (inactive) | – |
